Measurements taken from PubChem BioAssay (NCI).
Values joined by “and” are separate entries in the source; they are usually repeats but may differ in a detail not shown here. Equal entries are not always repeated. Compounds without any hit were thinned out: in the full panel of roughly 83,000, 20% have a hit.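 Plates (96-well) were seeded with cells, treated with compound at one concentration, and incubated for 48 hours before percent growth was determined.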 Active and inactive are the calls of the source. Rule for the calls: active = growth percent below 10; inactive = the rest.

Experiments:
Assay in all cases: NCI-60 one-dose screen, 48 h (100 = growth as untreated, 0 = no growth, -100 = all killed)
Conditions in all cases: 10 µM unless noted
NCI-H23 lung = test system: NCI-H23 lung
NCI-H226 lung = test system: NCI-H226 lung
NCI-H322M lung = test system: NCI-H322M lung
HOP-62 NSCLC = test system: HOP-62 NSCLC
NCI-H460 lung = test system: NCI-H460 lung
HOP-92 NSCLC = test system: HOP-92 NSCLC
NCI-H522 lung = test system: NCI-H522 lung
A549/ATCC NSCLC = test system: A549/ATCC NSCLC
786-0 renal = test system: 786-0 renal
COLO 205 colon = test system: COLO 205 colon
DU-145 prostate = test system: DU-145 prostate
K-562 leukemia = test system: K-562 leukemia
MALME-3M melanoma = test system: MALME-3M melanoma
MDA-MB-231 breast = test system: MDA-MB-231 breast
RXF 393 renal = test system: RXF 393 renal
SF-268 CNS = test system: SF-268 CNS
SF-295 CNS = test system: SF-295 CNS
SF-539 CNS = test system: SF-539 CNS
UACC-257 melanoma = test system: UACC-257 melanoma
M14 melanoma = test system: M14 melanoma

| SMILES | growth (NCI-H23 lung) | growth (NCI-H226 lung) | growth (NCI-H322M lung) | growth (HOP-62 NSCLC) | growth (NCI-H460 lung) | growth (HOP-92 NSCLC) | growth (NCI-H522 lung) | growth (A549/ATCC NSCLC) | growth (786-0 renal) | growth (COLO 205 colon) | growth (DU-145 prostate) | growth (K-562 leukemia) | growth (MALME-3M melanoma) | growth (MDA-MB-231 breast) | growth (RXF 393 renal) | growth (SF-268 CNS) | growth (SF-295 CNS) | growth (SF-539 CNS) | growth (UACC-257 melanoma) | growth (M14 melanoma) |
| --- | --- | --- | --- | --- | --- | --- | --- | --- | --- | --- | --- | --- | --- | --- | --- | --- | --- | --- | --- | --- |
| O=C1c2cccnc2-c2nccc3c2c1nc1cc(Br)ccc13 | -78.4% (active) and -66.2% (active) | -43.8% (active) and -48.5% (active) | -99.2% (active) and -89.2% (active) | -68.6% (active) and -85.7% (active) | -52.9% (active) and -78.6% (active) | -17.1% (active) and -72.6% (active) | -60.8% (active) and -66% (active) | -65.9% (active) and -81% (active) | -86.6% (active) and -85.6% (active) | -85.6% (active) and -85% (active) | -88.9% (active) and -99.9% (active) | -87.4% (active) and -25.6% (active) | 8.18% (active) | -9.52% (active) and -58% (active) | -51.7% (active) and -90.9% (active) | -1.91% (active) and -63.6% (active) | 0% (active) and -84.3% (active) | -87.2% (active) and -90.5% (active) | -78.4% (active) and -83.7% (active) | -77.1% (active) |
| O=C1c2ccccc2C(=O)c2sc(Nc3ccc(Cl)cc3)nc21 | -53.2% (active) | 1.07% (active) | 78% (inactive) | 55.4% (inactive) | 87.7% (inactive) | 59.1% (inactive) | 15.9% (inactive) | 71.8% (inactive) | 60.9% (inactive) | 82.9% (inactive) | -78.3% (active) | 4.83% (active) | -79.6% (active) | 6.43% (active) | 17% (inactive) | 42% (inactive) | 98.4% (inactive) | 2.24% (active) | -16% (active) | -2.34% (active) |
| O=C(Oc1cccc2cccnc12)c1ccccc1 | 94.3% (inactive) and 103% (inactive) | 110% (inactive) and 102% (inactive) | 107% (inactive) and 117% (inactive) | 98.8% (inactive) and 106% (inactive) | 87.1% (inactive) and 109% (inactive) | 91% (inactive) and 110% (inactive) | -4.17% (active) and 98.3% (inactive) | 100% (inactive) and 103% (inactive) | 100% (inactive) and 107% (inactive) | 84.8% (inactive) and 106% (inactive) | 92.9% (inactive) and 107% (inactive) | 48.5% (inactive) | 89.8% (inactive) and 99% (inactive) | 84.5% (inactive) and 104% (inactive) | 99.5% (inactive) and 108% (inactive) | 87.1% (inactive) and 102% (inactive) | 97.5% (inactive) and 98.7% (inactive) | 97.9% (inactive) and 106% (inactive) | 86% (inactive) and 96.8% (inactive) | 83.2% (inactive) and 96.9% (inactive) |
| COc1cc(/C=C(/C)C[N+](=O)[O-])ccc1O | 98.3% (inactive) | 104% (inactive) | 92.5% (inactive) | 103% (inactive) | 106% (inactive) | 98.4% (inactive) | 72% (inactive) | 85.9% (inactive) | 99.5% (inactive) | 86.8% (inactive) | 101% (inactive) | 69.7% (inactive) | -12.2% (active) | 89.8% (inactive) | 91.2% (inactive) | 101% (inactive) | 99.3% (inactive) | 105% (inactive) | 33.5% (inactive) | 83.2% (inactive) |
| CN(C)c1ccc(N=Nc2cccc3ccccc23)cc1 | 84.3% (inactive) | 63.5% (inactive) | 94.4% (inactive) | 85.7% (inactive) | 92.7% (inactive) | 74% (inactive) | 95% (inactive) | 89.8% (inactive) | 100% (inactive) | 87.2% (inactive) | 107% (inactive) | 117% (inactive) | 101% (inactive) | 80.1% (inactive) | 98.9% (inactive) | 95.1% (inactive) | 91.5% (inactive) | 97.1% (inactive) | 96.3% (inactive) | 80.5% (inactive) |
| Cc1ccc2nc(C[n+]3ccc4ccccc4c3)ccc2c1 | 42% (inactive) | 68.9% (inactive) | 97.6% (inactive) | 69.9% (inactive) | 55% (inactive) | 28% (inactive) | 47.1% (inactive) | 51.7% (inactive) | 92.2% (inactive) | 27.3% (inactive) | 76% (inactive) | 44.2% (inactive) | 61.2% (inactive) | 73.5% (inactive) | 93.6% (inactive) | 70.4% (inactive) | 59% (inactive) | 71.9% (inactive) | 24.9% (inactive) | 45.8% (inactive) |
| CCCCCCCCCCCCCCCCN(CC)CC | -93.1% (active) | -65.9% (active) | 14.5% (inactive) | -54.4% (active) | 1.87% (active) | -67.9% (active) | -82.4% (active) | -69.5% (active) | -86.1% (active) | -62.5% (active) | -48.4% (active) | -73.5% (active) | -90.3% (active) | -86.9% (active) | -86.2% (active) | -34.8% (active) | -92.9% (active) | -98.2% (active) | -51.9% (active) | -16.9% (active) |
| CCN(CC)CC(C)(C)C(=O)/C=C/c1ccc(Cl)c(Cl)c1 | 7.58% (active) | -15.3% (active) | 22.7% (inactive) | 46.1% (inactive) | -9.28% (active) | -3.59% (active) | -48.3% (active) | 33.3% (inactive) | -60.2% (active) | -53.4% (active) | -61.6% (active) | 1.04% (active) | -52.7% (active) | -48.8% (active) | -81.9% (active) | -0.0402% (active) | 48.1% (inactive) | -50.4% (active) | -5.04% (active) | -43.5% (active) |
| CC1SC(=S)N(c2ccc(Cl)cc2)C1=O (stereo not given) | 104% (inactive) and 92.2% (inactive) | 92.9% (inactive) and 97.2% (inactive) | 89.5% (inactive) and 89.8% (inactive) | 92.4% (inactive) and 92.7% (inactive) | 100% (inactive) and 108% (inactive) | 77.6% (inactive) | 89.8% (inactive) | 93.8% (inactive) and 95.7% (inactive) | 91.5% (inactive) and 93.1% (inactive) | 124% (inactive) and 107% (inactive) | 104% (inactive) and 96.3% (inactive) | 84.1% (inactive) and 78.8% (inactive) | 104% (inactive) and 108% (inactive) | 99.6% (inactive) and 86.4% (inactive) | 116% (inactive) | 109% (inactive) and 84.1% (inactive) | 96% (inactive) and 98.8% (inactive) | 98.5% (inactive) and 70.7% (inactive) | 97.9% (inactive) | 111% (inactive) and 105% (inactive) |
| CN(C)c1ccc(/C=N/N=C(\C#N)[S][Sn]([Cl])([c]2ccccc2)[c]2ccccc2)cc1 | 28.6% (inactive) | -69.4% (active) | 84.1% (inactive) | 84.5% (inactive) | 84.3% (inactive) | -15.6% (active) | -81.4% (active) | 78.3% (inactive) | 10.8% (inactive) | -51.6% (active) | 5.62% (active) | 3.13% (active) | -50.8% (active) | -12.7% (active) | -86.3% (active) | 42.9% (inactive) | 107% (inactive) | -16.3% (active) | 21.3% (inactive) | 4.46% (active) |
| CN(Cc1cnc2nc(N)nc(N)c2n1)c1ccc(C(=O)NC(CCC(=O)O)C(=O)O)cc1 (stereo not given) | 23.4% (inactive) | 30.2% (inactive) | 48.6% (inactive) | 43% (inactive) | 16.4% (inactive) | 37.1% (inactive) | 29.2% (inactive) | 19.8% (inactive) | 13.7% (inactive) | 58.5% (inactive) | 26.7% (inactive) | 18.7% (inactive) | 43.8% (inactive) | 82.8% (inactive) | 46.1% (inactive) | 25.5% (inactive) | 20% (inactive) | 22.2% (inactive) | 53% (inactive) | 10.9% (inactive) |
| N#CSCc1ccc(CSC#N)c(Cl)c1 | 85.1% (inactive) | 93.1% (inactive) | 106% (inactive) | 129% (inactive) | 75.5% (inactive) | 4.78% (active) | 15.7% (inactive) | 75.8% (inactive) | 73.2% (inactive) | 45% (inactive) | 42.5% (inactive) | 33.8% (inactive) | 54.3% (inactive) | 52.5% (inactive) | 72.2% (inactive) | 65.8% (inactive) | 102% (inactive) | 58.8% (inactive) | 67.6% (inactive) | 50.7% (inactive) |
| CCC(c1cccc(O)c1)C(CC)c1cccc(O)c1 (stereo not given) | 78.7% (inactive) | 82.7% (inactive) | 59.5% (inactive) | 83.8% (inactive) | 59.4% (inactive) | 57% (inactive) | 56.3% (inactive) | 67.8% (inactive) | 74.8% (inactive) | 61.9% (inactive) | 86% (inactive) | 17.1% (inactive) | 54.8% (inactive) | 64.2% (inactive) | 79.5% (inactive) | 63.7% (inactive) | 58.3% (inactive) | 39.1% (inactive) | 71.8% (inactive) | 23.8% (inactive) |
| O=C1NC(=O)/C(=C/C=C/c2ccccc2)S1 | 32.6% (inactive) | 75.8% (inactive) | 51.4% (inactive) | 22.5% (inactive) | 10.6% (inactive) | 45.2% (inactive) | 24.4% (inactive) | 89.1% (inactive) | 1.55% (active) | 80.7% (inactive) | 50.3% (inactive) | 31.1% (inactive) | 60.2% (inactive) | 82.5% (inactive) | 66.3% (inactive) | 31.8% (inactive) | 14.3% (inactive) | -6.41% (active) | 45.1% (inactive) | 12.3% (inactive) |
